Sampled rows, rich in hits. Any-hit rate of the full collection: about 4.9%.
Calb FLC: C. albicans growth inhibition with fluconazole, primary screen, CaCi-2 strain, Alamar Blue fluorescence; C. albicans CaCi-2 (fluconazole-resistant clinical isolate) + fluconazole, 48 h; growth inhibition, % (no concentration beside the values); hit rate 0.57% among 300,000; AID 1979, 2009;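 active means growth inhibition above about 58% in most replicates, limit read from the data, passing the limit was not always enough; inconclusive means exactly half the replicates above a set limit; inactive means most replicates below a set limit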;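 further: all wells also contain fluconazole at 8 µg/ml as a sub-toxic cotreatment; 0% = median of DMSO wells and 100% = median of geldanamycin control wells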
PP5 primary: PP5 phosphatase inhibitors, primary screen, biochemical, fluorescence; AID 1987, 2009; hit rate 0.18% among 320,000; inhibition, % at 6.7 µM; purified PP5c, OMFP substrate fluorescence;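 active means inhibition above the campaign's mean inhibition across all tested compounds plus 3 SD, cut at about 9.5% in these data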;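 further: 0% = DMSO only and 100% = 100 µM cantharidin control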
PP1 counter: PP1-alpha phosphatase inhibitors, primary screen, counter-screen for PP5 inhibitor project, biochemical, fluorescence, OMFP substrate, single point | Serine/threonine-protein phosphatase PP1-alpha catalytic subunit (Homo sapiens), P62136 | purified PP1alpha | inhibition, % at 6.7 µM | hit rate 0.9% among 320,000 | AID 2235, 2010;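 active means inhibition above the mean inhibition of all tested compounds plus 3 SD, computed separately for each screening campaign, cut at about 15% in these data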
Target sequence (P62136 whole entry, looked up): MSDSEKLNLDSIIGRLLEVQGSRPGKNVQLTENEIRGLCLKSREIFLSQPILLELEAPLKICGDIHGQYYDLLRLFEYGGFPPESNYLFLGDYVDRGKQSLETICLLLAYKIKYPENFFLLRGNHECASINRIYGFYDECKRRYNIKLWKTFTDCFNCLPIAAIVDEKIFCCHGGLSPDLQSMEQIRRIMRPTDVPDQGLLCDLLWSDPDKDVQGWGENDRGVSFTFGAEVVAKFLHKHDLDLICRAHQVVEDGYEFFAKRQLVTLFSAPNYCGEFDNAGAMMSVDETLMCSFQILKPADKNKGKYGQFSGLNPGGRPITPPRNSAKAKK
Mdm2-MdmX inh: inhibitors of human Mdm2-MdmX association, primary screen, cell-based, luminescence, split luciferase, SaOS-2, uHTS; Protein Mdm4 (Homo sapiens) + E3 ubiquitin-protein ligase Mdm2 (Homo sapiens), …; SaOS-2 split-luciferase Mdm2/MdmX complementation; inhibition, % at 8 µM; hit rate 3% among 330,000;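 active means inhibition of at least 50% at 8 µM in the primary screen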
Beta cell apopt: inhibitors of cytokine-induced beta cell apoptosis, primary screen, luminescence; INS-1E cytokine-induced death, ATP luminescence, 48 h; percent of positive-control rescue, neutral wells zero; protection from apoptosis, % (concentration not given with the values); hit rate 0.8% among 300,000;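 active means Every replicate reaches about 75%, or at least half do and their mean reaches it too, limit read from the data; inconclusive means At least half of replicates reach the limit but their mean does not; inactive means Under half of replicates reach the limit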;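 further: 0% = cytokine-treated negative control wells and 100% = positive control rescue; higher means more ATP so stronger rescue from cytokine killing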
CSC inhib: cancer stem cell viability inhibitors, primary screen, luminescence; hit rate 1.1% among 300,000; inhibition, % at 7.5 µM; AID 2717, 2010; cancer stem cell-like cells viability; in the data active means inhibition above about 75%; inconclusive means no clear call, values can overlap the other calls; tested in HMLE shEcad cells
Mdm2 MdmX conf: Mdm2-MdmX complex disruptors, retested hits, confirmation, luminescence, single concentration. hit rate 55% among 10,000. Mdm2-MdmX binding, luminescent assay. inhibition, % at 8 µM. shares compounds with Mdm2-MdmX inh. AID 489028, 2010; in the data active means inhibition above about 40%
Full FLuc ctr: full-length luciferase signal inhibition, confirmation, counter-screen for Mdm2/MdmX interaction inhibitor project, cell-based, single concentration, SaOS-2; AID 504607, 2011; SaOS-2 full-length luciferase counterscreen, luminescence; inhibition, % at 8 µM; shares compounds with Mdm2-MdmX inh; hit rate 77% among 6,200;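 active means mean inhibition at 8 µM reaching about 37%, which flags the compound as non-specific, limit read from the data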;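 further: p53-null SaOS-2 cells with luciferase driven by a doxycycline-inducible promoter; compound on cells about two nights before reading with doxycycline added after day one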
* hit, by the source's call.

Screening CC(=O)Nc1ccc(S(=O)(=O)N(Cc2ccco2)Cc2cc3ccccc3[nH]c2=O)cc1 returned Calb FLC -1.5, PP5 primary -2.8, PP1 counter -1.5, Mdm2-MdmX inh 32.7 and CSC inhib 13.6.
Screening Cc1ccc(CNC(=O)/C=C/c2ccccc2Cl)cc1 returned Calb FLC -3.7, PP5 primary 0.3, PP1 counter -0.6, Mdm2-MdmX inh -17.2, Beta cell apopt -8.3 and CSC inhib 0.4.
`N=c1c(-c2nc3ccccc3[nH]2)cc(C(=O)c2cccs2)nn1-c1ccccc1` gave Calb FLC -2.8, PP5 primary -2.6, PP1 counter -0.2, Mdm2-MdmX inh 56.0*, Beta cell apopt -5.8, CSC inhib -13.5, Mdm2 MdmX conf 39.7 and Full FLuc ctr 58.7*.
Screening C(=C1/CCCC2=C1Nc1ncnn1C2c1ccccc1)/c1ccccc1 (stereo not drawn) returned Calb FLC -7.6, PP5 primary -2.7, PP1 counter -3.2, Mdm2-MdmX inh 75.7*, Beta cell apopt -16.6, CSC inhib 40.7, Mdm2 MdmX conf 84.0* and Full FLuc ctr 11.2.
`O=C1c2ccccc2NC(c2ccc(-c3ccc(C(F)(F)F)cc3)o2)N1O` (stereo not drawn) gave Mdm2-MdmX inh 67.3*, Beta cell apopt 70.8, Mdm2 MdmX conf 48.6* and Full FLuc ctr 41.8*.
COc1ccc(-c2nn(-c3ccccc3)cc2/C=C/C(=O)OCC(=O)Nc2ccccc2C#N)cc1 was read as Calb FLC 18.7, PP5 primary -1.9, PP1 counter -3.1, Mdm2-MdmX inh 88.5*, Beta cell apopt 30.9, CSC inhib 9.7 and Mdm2 MdmX conf 9.2.
`O=C(Nc1cccc(-c2cnc3ccccc3n2)c1)c1ccccc1` gave Calb FLC -0.2, PP5 primary 3.7, PP1 counter 0.5, Mdm2-MdmX inh 57.4*, Beta cell apopt 12.5, CSC inhib -6.4 and Mdm2 MdmX conf -33.8.
For NCC(O)CN1CCN(Cc2ccccc2)CC1 (stereo not drawn) the results were Calb FLC -4.8, PP5 primary -0.2, PP1 counter 1.0, Mdm2-MdmX inh 8.6, Beta cell apopt -3.9 and CSC inhib -10.4.
For Cc1cc(C(=O)N/N=C/c2ccc([N+](=O)[O-])o2)c(C)o1 the results were Calb FLC 10.5, PP5 primary -3.1, PP1 counter -0.5, Mdm2-MdmX inh 12.4, Beta cell apopt -7.0 and CSC inhib 7.9.
Screening COc1ccc2c(c1)-c1c(ssc1=S)C(C)(C)N2C(=O)CSC1=NCCS1 returned Calb FLC 15.9, PP5 primary 3.2, PP1 counter 1.0, Mdm2-MdmX inh 64.0*, Beta cell apopt -3.0, CSC inhib 13.6 and Mdm2 MdmX conf 33.0.
For CC(=O)c1ccc(OCC(=O)NC2CCCN(Cc3ccccc3F)C2)cc1 (stereo not drawn) the results were Calb FLC -2.1 and Mdm2-MdmX inh -2.5.
CN(CC(=O)NCc1ccco1)C(=O)C1CC(=O)N(c2ccc3c(c2)OCCO3)C1 (stereo not drawn) was read as PP5 primary 0.4, PP1 counter -2.5, Mdm2-MdmX inh 30.8, Beta cell apopt -6.2 and CSC inhib -20.6.
COc1ccc(C(=O)C/C(=C\C(=O)c2ccc(C)cc2)c2ccccc2)cc1 was read as Calb FLC -3.0, PP5 primary 1.6, PP1 counter 0.5, Mdm2-MdmX inh 86.0*, Beta cell apopt inconclusive, Mdm2 MdmX conf 83.9* and Full FLuc ctr 24.3.
For CCN(Cc1ccc(OC)c(F)c1)C(=O)C1CCCO1 (stereo not drawn) the results were Calb FLC 1.8, PP5 primary -0.1, PP1 counter -2.7, Mdm2-MdmX inh -4.9, Beta cell apopt -8.8 and CSC inhib -13.1.
Screening O=C(Nc1ccc(Oc2ccc(NC(=O)Nc3ccccc3Cl)cc2)cc1)Nc1ccccc1Cl returned Calb FLC -13.4, PP5 primary 2.4, PP1 counter -1.0, Mdm2-MdmX inh 54.0*, Beta cell apopt 53.7, CSC inhib 40.3, Mdm2 MdmX conf 40.5* and Full FLuc ctr 47.0*.
Screening Cc1cccc(NC(=O)C2C3C=CC(C4CC34)C2C(=O)O)c1 (stereo not drawn) returned Calb FLC -7.2, PP5 primary 2.5, PP1 counter 5.0, Mdm2-MdmX inh -3.1, Beta cell apopt -0.6 and CSC inhib 34.7.
`CCCCOc1ccc(-c2cc(C(=O)NNC(=S)NCC)c3ccccc3n2)cc1` gave Calb FLC 72.0, PP5 primary 3.8, PP1 counter 1.0, Mdm2-MdmX inh 80.1*, Beta cell apopt 80.3*, CSC inhib 99.7*, Mdm2 MdmX conf 74.5* and Full FLuc ctr 127.3*.
`CC1CCC2C(=O)N(c3cccc(C(=O)Nc4ccccc4Cl)c3)C(=O)C2C1` (stereo not drawn) gave Calb FLC 12.3, PP5 primary 6.0, PP1 counter -2.0, Mdm2-MdmX inh -20.7, Beta cell apopt 0.2 and CSC inhib -3.6.
`CCN(C(=O)COC(=O)C1CC1)c1c(N)n(Cc2ccccc2)c(=O)[nH]c1=O` gave PP5 primary -1.2, PP1 counter -2.1, Mdm2-MdmX inh 8.6, Beta cell apopt 1.5 and CSC inhib -13.1.
CC(C)C[C@@]12C(=O)N(c3cccc(Cl)c3)C(=O)N1[C@H](c1ccc(Br)cc1)[C@@H]1C(=O)N(C(C)(C)C)C(=O)[C@@H]12 was read as PP5 primary 5.9, PP1 counter 0.3, Mdm2-MdmX inh 50.4*, Beta cell apopt 10.9, CSC inhib -1.3, Mdm2 MdmX conf 46.4* and Full FLuc ctr 68.7*.
C/C(CC(=O)Nc1cc(C)ccn1)=N\NC(=O)c1ccc(C(C)(C)C)cc1 was read as Calb FLC 4.3, PP5 primary -0.3, PP1 counter 2.0, Mdm2-MdmX inh -4.7, Beta cell apopt -14.2 and CSC inhib -14.3.
For Cc1ccc(-n2nnnc2SC(C(=O)c2c[nH]c3ccccc23)c2ccccc2)cc1 (stereo not drawn) the results were Calb FLC 2.7, PP5 primary 1.8, PP1 counter 1.6, Mdm2-MdmX inh 59.5*, Beta cell apopt 1.5, CSC inhib 85.5*, Mdm2 MdmX conf 65.2* and Full FLuc ctr 56.1*.

Screens from PubChem BioAssay.
